# Assay results from PubChem BioAssay (EPA / NIEHS).
# Values joined by “and” are separate entries in the source; they are usually repeats but may differ in a detail not shown here. Identical values can stand only once. Inconclusive results are not listed. Some structures have more than one record in an assay (separate samples or runs), and their calls can disagree. Active and inactive are the calls of the source. Rule for the calls, unless noted: active = hit-call score of the fitted dose curve at least 0.9, where 1 is the maximum; inactive = score below 0.9.
# Key:
# [1] = BSK_3C_TissueFactor: BioMAP Diversity Plus: 3C Assay for Tissue Factor Biomarker Activity (AID 2282997); conditions: BioMAP 3C HUVEC, tissue factor biomarker readout; actives raise or lower the signal
# Summary of the method: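 Human vascular primary cells (umbilical vein endothelium) received test chemical; Tissue Factor was determined by ELISA at 24 h, and both gain and loss of signal versus DMSO were fitted.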
# [2] = read-out: Intercellular Adhesion Molecule 1 (ICAM1), ICAM1 (gene 3383); test: BSK_3C_ICAM1: BioMAP Diversity Plus: 3C Assay for Intercellular Adhesion Molecule 1 (ICAM1) Biomarker Activity (AID 2283003); conditions: primary human endothelial cells (HUVEC); actives raise or lower the signal
# Summary of the method: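 HUVEC primary cells stimulated under 3C conditions; ICAM1 measured by ELISA 24 h after compound dosing. Curves fitted bidirectionally against the DMSO baseline. Overt cytotoxicity checked by SRB staining of parallel cultures.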
# [3] = read-out: E-selectin (Homo sapiens) (UniProt P16581); test: BSK_3C_Eselectin: BioMAP Diversity Plus: 3C Assay for Eselectin Biomarker Activity (AID 2283015); conditions: primary human endothelial cells (HUVEC); actives raise or lower the signal
# Summary of the method: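 HUVEC, 3C stimulation; compound exposure 24 h; E-selectin by ELISA; gain- or loss-of-signal fitted bidirectionally vs DMSO baseline.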
# [4] = read-out: Human Leukocyte Antigen - DR isotype (HLADR), HLA-DRA (gene 3122); test: BSK_3C_HLADR: BioMAP Diversity Plus: 3C Assay for Human Leukocyte Antigen - DR isotype (HLADR) Biomarker Activity (AID 2283019); conditions: primary human endothelial cells (HUVEC); actives raise or lower the signal;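 for outcome: ELISA of cell-surface HLA-DR on HUVEC 24 h after dosing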
# Summary of the method: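 HUVEC, 3C stimulation, 24 h post-dose; HLA-DR by ELISA; bidirectional curve fit vs DMSO baseline; gain or loss of signal scored.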
# [5] = read-out: Pselectin, SELP (gene 6403); test: BSK_4H_Pselectin: BioMAP Diversity Plus: 4H Assay for Pselectin Biomarker Activity (AID 2283026); conditions: primary human endothelial cells (HUVEC); actives raise or lower the signal
# Summary of the method: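 Primary human umbilical vein endothelial cells were treated 24 h, and cell-surface P-selectin was then quantified by ELISA. Bidirectional fit versus DMSO; cytotoxicity checked in parallel cultures by SRB total-protein staining.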
# [6] = read-out: Human Leukocyte Antigen - DR isotype (HLADR), HLA-DRA (gene 3122); test: BSK_BE3C_HLADR: BioMAP Diversity Plus: BE3C Assay for Human Leukocyte Antigen - DR isotype (HLADR) Biomarker Activity (AID 2283032); conditions: primary human bronchial epithelial cells; actives raise or lower the signal
# Summary of the method: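 Human primary bronchial epithelial cells (BE3C system) exposed to compound for 24 hours; cell-surface HLA-DR measured by ELISA, fitted bidirectionally relative to DMSO. Total protein by SRB in parallel cultures tracked cytotoxicity.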
# [7] = read-out: Interferon-gamma inducible Protein 10 (IP10), CXCL10 (gene 3627); test: BSK_BE3C_IP10: BioMAP Diversity Plus: BE3C Assay for Interferon-gamma inducible Protein 10 (IP10) Biomarker Activity (AID 2283034); conditions: primary human bronchial epithelial cells; actives raise or lower the signal
# Summary of the method: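 Primary human bronchial epithelial cells, with IP-10 measured by ELISA 24 hours after chemical dosing. Bidirectional fit against DMSO; cytotoxicity checked by SRB total protein staining in parallel cultures.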
# [8] = read-out: urokinase plasminogen activator (uPA), PLAU (gene 5328); test: BSK_BE3C_uPA: BioMAP Diversity Plus: BE3C Assay for urokinase plasminogen activator (uPA) Biomarker Activity (AID 2283038); conditions: primary human bronchial epithelial cells; actives raise or lower the signal;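 for outcome: uPA protein level quantified by ELISA in cell cultures; uPA read one day after compound addition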
# Summary of the method: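 ELISA read-out of uPA in human lung primary bronchial epithelial cultures, 24 h post-dosing. Gain or loss of signal fitted bidirectionally relative to DMSO baseline; cytotoxicity checked in parallel cultures via SRB total protein stain.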
# [9] = read-out: Interleukin-6 (IL6), IL6 (gene 3569); test: BSK_CASM3C_IL6: BioMAP Diversity Plus: CASM3C Assay for Interleukin-6 (IL6) Biomarker Activity for (AID 2283040); conditions: primary human coronary artery smooth muscle cells; actives raise or lower the signal
# [10] = read-out: Tissue Factor, F3 (gene 2152); test: BSK_CASM3C_TissueFactor: BioMAP Diversity Plus: CASM3C Assay for Tissue Factor Biomarker Activity (AID 2283052); conditions: primary human coronary artery smooth muscle cells; actives raise or lower the signal;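 note: cell surface tissue factor protein level read by ELISA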
# [11] = read-out: Urokinase-type plasminogen activator receptor (uPAR), PLAUR (gene 5329); test: BSK_CASM3C_uPAR: BioMAP Diversity Plus: CASM3C Assay for Urokinase-type plasminogen activator receptor (uPAR) Biomarker Activity (AID 2283054); conditions: primary human coronary artery smooth muscle cells; actives raise or lower the signal;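 note: cell-surface uPAR protein level quantified by ELISA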
# [12] = read-out: Collagen III, COL3A1 (gene 1281); test: BSK_hDFCGF_CollagenIII: BioMAP Diversity Plus: hDFCGF Assay for Collagen III Biomarker Activity (AID 2283056); conditions: primary human foreskin fibroblasts; actives raise or lower the signal
# Summary of the method: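 hDFCGF primary human dermal fibroblasts; 24 h chemical exposure; collagen III by ELISA; bidirectional curve fit vs DMSO baseline (gain or loss of signal).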
# [13] = read-out: Epidermal growth factor receptor (EGFR), EGFR (gene 1956); test: BSK_hDFCGF_EGFR: BioMAP Diversity Plus: hDFCGF Assay for Epidermal growth factor receptor (EGFR) Biomarker Activity (AID 2283057); conditions: primary human foreskin fibroblasts; actives raise or lower the signal
# Summary of the method: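 Primary human foreskin fibroblasts (hDFCGF system), sampled 24 h after dosing; EGFR quantified by ELISA. Bidirectional fit relative to DMSO baseline; SRB total-protein staining in parallel cultures for cytotoxicity.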
# [14] = read-out: Vascular cell adhesion molecule 1 (VCAM1), VCAM1 (gene 7412); test: BSK_hDFCGF_VCAM1: BioMAP Diversity Plus: hDFCGF Assay for Vascular cell adhesion molecule 1 (VCAM1) Biomarker Activity (AID 2283065); conditions: primary human foreskin fibroblasts; actives raise or lower the signal;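 for AC50: VCAM-1 protein level quantified by ELISA after 24 h chemical exposure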
# Summary of the method: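 ELISA read-out of VCAM-1 on human skin fibroblasts, 24 h post-dose; gain or loss of signal fitted bidirectionally against DMSO baseline.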
# [15] = read-out: Intercellular Adhesion Molecule 1 (ICAM1), ICAM1 (gene 3383); test: BSK_KF3CT_ICAM1: BioMAP Diversity Plus: KF3CT Assay for Intercellular Adhesion Molecule 1 (ICAM1) Biomarker Activity (AID 2283067); conditions: primary human keratinocytes with fibroblasts; actives raise or lower the signal
# Summary of the method: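 ELISA readout of ICAM-1; KF3CT human skin co-culture (keratinocytes + foreskin fibroblasts), 24 h post-dose; gain/loss fit vs DMSO baseline.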
# CD40, CD40 (gene 958) = test: BSK_LPS_CD40: BioMAP Diversity Plus: LPS Assay for CD40 Biomarker Activity (AID 2283076); conditions: primary human HUVEC with PBMC; actives raise or lower the signal
# Summary of the method: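 ELISA readout of CD40 in HUVEC/PBMC co-culture (BSK_LPS system), 24 h post-dosing; bidirectional curve fit, DMSO baseline; parallel SRB total-protein staining for cytotoxicity.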
# [16] = read-out: E-selectin (Homo sapiens) (UniProt P16581); test: BSK_LPS_Eselectin: BioMAP Diversity Plus: LPS Assay for Eselectin Biomarker Activity (AID 2283077); conditions: primary human HUVEC with PBMC; actives raise or lower the signal
# Summary of the method: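 ELISA readout of E-selectin, 24 h post-dose, HUVEC + PBMC co-culture (LPS system). Gain or loss of signal vs DMSO baseline, bidirectional fit.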
# [17] = read-out: Monocyte Chemoattractant Protein-1 (MCP1), CCL2 (gene 6347); test: BSK_LPS_MCP1: BioMAP Diversity Plus: LPS Assay for Monocyte Chemoattractant Protein-1 (MCP1) Biomarker Activity (AID 2283081); conditions: primary human HUVEC with PBMC; actives raise or lower the signal;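 for AC50: secreted MCP-1 protein quantified by ELISA in culture supernatant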
# Summary of the method: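 ELISA read-out of MCP-1 after 24 h chemical dosing of a human umbilical vein endothelial cell/peripheral blood mononuclear cell co-culture stimulated with LPS. Gain or loss of signal fitted relative to DMSO controls.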
# [18] = BSK_LPS_PGE2: BioMAP Diversity Plus: LPS Assay for Prostaglandin E2 (PGE2) Biomarker Activity (AID 2283082); conditions: primary human HUVEC with PBMC; actives raise or lower the signal;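 for AC50: secreted prostaglandin E2 measured by ELISA in LPS-stimulated co-culture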
# Summary of the method: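 HUVEC plus human PBMC co-culture stimulated with LPS; secreted PGE2 quantified by ELISA 24 h after chemical dosing. Activity fitted bidirectionally against DMSO baseline; parallel SRB staining (0.1% SRB after 10% TCA fixation, 560 nm) flags overt cytotoxicity.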
# [19] = target: human Peroxisome Proliferator-activated Receptor delta (PPARd), PPARD (gene 5467) (UniProt Q03181); test: ATG_PPARd_TRANS: Attagene TRANS-FACTORIAL HepG2 Assay for human Peroxisome Proliferator-activated Receptor delta (PPARd) (AID 2283002; active = hit-call score of the fitted dose curve at least 0.9, where 1 is the maximum)
# human Peroxisome Proliferator-activated Receptor delta (PPARd), PPARD (gene 5467), sequence (Q03181 whole entry, looked up, the tested form may be a part): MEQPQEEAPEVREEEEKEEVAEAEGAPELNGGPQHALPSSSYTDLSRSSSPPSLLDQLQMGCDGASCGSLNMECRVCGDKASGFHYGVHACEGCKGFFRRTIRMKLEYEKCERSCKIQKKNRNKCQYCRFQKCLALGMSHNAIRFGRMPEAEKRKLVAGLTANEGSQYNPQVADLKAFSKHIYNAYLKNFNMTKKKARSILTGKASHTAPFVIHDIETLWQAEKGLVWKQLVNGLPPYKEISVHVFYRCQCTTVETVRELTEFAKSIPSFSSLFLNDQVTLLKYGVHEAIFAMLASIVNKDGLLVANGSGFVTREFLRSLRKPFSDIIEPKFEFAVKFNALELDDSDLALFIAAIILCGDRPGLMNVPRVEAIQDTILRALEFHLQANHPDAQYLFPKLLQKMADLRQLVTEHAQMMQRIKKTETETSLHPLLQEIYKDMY
# Summary of the method: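 HepG2 cells transiently transfected with multiplexed GAL4-UAS reporter units and exogenous chimeric NR-Gal4 proteins; 24 h compound exposure. Reporter mRNA measured by RT-PCR, 6-FAM labelling, HpaI digestion and capillary electrophoresis; gain of signal versus DMSO.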
# E-selectin (Homo sapiens), sequence (P16581 whole entry, looked up): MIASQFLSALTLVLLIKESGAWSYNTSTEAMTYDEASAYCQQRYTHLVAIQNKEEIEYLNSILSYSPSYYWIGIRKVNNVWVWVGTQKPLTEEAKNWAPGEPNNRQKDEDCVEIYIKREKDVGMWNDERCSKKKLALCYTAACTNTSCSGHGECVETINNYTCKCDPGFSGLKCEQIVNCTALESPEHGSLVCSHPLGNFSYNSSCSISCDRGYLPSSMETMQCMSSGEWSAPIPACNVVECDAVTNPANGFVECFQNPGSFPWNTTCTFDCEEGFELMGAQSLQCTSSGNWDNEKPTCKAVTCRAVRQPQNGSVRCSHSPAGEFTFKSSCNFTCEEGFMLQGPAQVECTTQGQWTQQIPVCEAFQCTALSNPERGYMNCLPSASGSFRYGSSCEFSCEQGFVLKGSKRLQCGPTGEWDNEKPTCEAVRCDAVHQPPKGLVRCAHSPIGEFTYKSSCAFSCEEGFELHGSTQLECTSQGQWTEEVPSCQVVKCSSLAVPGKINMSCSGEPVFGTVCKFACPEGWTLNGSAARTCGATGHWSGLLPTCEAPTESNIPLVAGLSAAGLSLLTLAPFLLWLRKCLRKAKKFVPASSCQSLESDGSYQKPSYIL
structure (smiles),measurement,setting,value
CCC(C)=NO,outcome,[1],inactive
same,outcome,[2],inactive
same,outcome,[3],inactive
same,outcome,[4],inactive
same,outcome,[5],inactive
same,outcome,[6],inactive
same,outcome,[7],inactive
same,outcome,[8],inactive
same,outcome,[9],inactive
same,outcome,[10],inactive
same,outcome,[11],inactive
same,outcome,[12],inactive
same,outcome,[13],inactive
same,outcome,[14],inactive
same,outcome,[15],inactive
same,outcome,"CD40, CD40 (gene 958)",inactive
same,outcome,[16],inactive
same,outcome,[17],inactive
same,outcome,[18],inactive
CCC(C)(CCC(C)C)C(=O)O (stereo not drawn),outcome,[19],inactive
CCC(=O)OCc1ccc(OC)cc1,outcome,[19],inactive
Cc1c(C(N)=O)cc([N+](=O)[O-])cc1[N+](=O)[O-],outcome,[1],inactive
same,outcome,[2],inactive
same,outcome,[3],inactive
same,outcome,[4],inactive
same,outcome,[5],inactive
same,AC50,[6],27.8 µM (active)
same,outcome,[6],inactive
same,AC50,[7],32.6 µM (active)
same,outcome,[7],inactive
same,outcome,[8],inactive
same,outcome,[9],inactive
same,outcome,[10],inactive
same,outcome,[11],inactive
same,outcome,[12],inactive
same,outcome,[13],inactive
same,outcome,[14],inactive
same,outcome,[15],inactive
same,outcome,"CD40, CD40 (gene 958)",inactive
same,outcome,[16],inactive
same,outcome,[17],inactive
same,outcome,[18],inactive
CCCCCCC1CCCC(=O)O1 (stereo not drawn),AC50,[19],52.6 µM (active)
CC(C)C1OCCN1CCOC(=O)NCCCCCCNC(=O)OCCN1CCOC1C(C)C (stereo not drawn),outcome,[1],inactive
same,outcome,[2],inactive
same,outcome,[3],inactive
same,outcome,[4],inactive
same,outcome,[5],inactive
same,outcome,[6],inactive
same,outcome,[7],inactive
same,outcome,[8],inactive
same,outcome,[9],inactive
same,outcome,[10],inactive
same,outcome,[11],inactive
same,outcome,[12],inactive
same,outcome,[13],inactive
same,outcome,[14],inactive
same,outcome,[15],inactive
same,outcome,"CD40, CD40 (gene 958)",inactive
same,outcome,[16],inactive
same,outcome,[17],inactive
same,outcome,[18],inactive
O=[N+]([O-])c1cc(S(=O)(=O)Nc2ccccc2)ccc1Nc1ccccc1,AC50,[1],34.8 µM (active)
same,outcome,[1],inactive
same,outcome,[2],inactive
same,AC50,[3],13.3 µM (active)
same,outcome,[3],inactive
same,AC50,[4],13.9 µM (active)
same,AC50,[5],32.2 µM (active) and 31.7 µM (active)
same,AC50,[6],31 µM (active) and 32 µM (active)
same,AC50,[7],32.4 µM (active) and 31.9 µM (active)
same,AC50,[8],34.9 µM (active)
same,outcome,[8],inactive
same,AC50,[9],20 µM (active) and 10.3 µM (active)
same,outcome,[10],inactive
same,outcome,[11],inactive
same,AC50,[12],5.82 µM (active) and 5.34 µM (active)
same,AC50,[13],30.4 µM (active) and 31.3 µM (active)
same,AC50,[14],32.4 µM (active) and 27 µM (active)
same,AC50,[15],32.8 µM (active) and 32.4 µM (active)
same,AC50,"CD40, CD40 (gene 958)",32.6 µM (active) and 20 µM (active)
same,AC50,[16],20 µM (active) and 26.5 µM (active)
same,AC50,[17],29.1 µM (active) and 28.5 µM (active)
same,AC50,[18],28.9 µM (active)
same,outcome,[18],inactive
CCOc1ccc2c(c1)C(C)CC(C)(C)N2 (stereo not drawn),outcome,[19],inactive
CC/C=C\CCCCCO,outcome,[19],inactive
CCCc1c(OCCCCc2nn[nH]n2)ccc(C(C)=O)c1O,outcome,[19],inactive
COc1ccc(C(=O)c2ccccc2O)c(O)c1,AC50,[1],20 µM (active) and 17.9 µM (active)
same,outcome,[2],inactive
same,outcome,[3],inactive
same,AC50,[4],20 µM (active)
same,outcome,[4],inactive
same,AC50,[5],20 µM (active)
same,outcome,[5],inactive
same,outcome,[6],inactive
same,outcome,[7],inactive
same,outcome,[8],inactive
same,outcome,[9],inactive
same,outcome,[10],inactive
same,outcome,[11],inactive
same,AC50,[12],7.73 µM (active)
same,outcome,[12],inactive
same,outcome,[13],inactive
same,outcome,[14],inactive
same,outcome,[15],inactive
same,outcome,"CD40, CD40 (gene 958)",inactive
same,outcome,[16],inactive
same,outcome,[17],inactive
same,AC50,[18],6.03 µM (active)
CCC[Si](OC(C)=O)(OC(C)=O)OC(C)=O,outcome,[1],inactive
same,outcome,[2],inactive
same,outcome,[3],inactive
same,outcome,[4],inactive
same,outcome,[5],inactive
same,outcome,[6],inactive
same,outcome,[7],inactive
same,outcome,[8],inactive
same,outcome,[9],inactive
same,outcome,[10],inactive
same,AC50,[11],3.83 µM (active)
same,outcome,[11],inactive
same,outcome,[12],inactive
same,outcome,[13],inactive
same,outcome,[14],inactive
same,outcome,[15],inactive
same,outcome,"CD40, CD40 (gene 958)",inactive
same,outcome,[16],inactive
same,outcome,[17],inactive
same,outcome,[18],inactive
CCCCCC1CCCC(=O)O1 (stereo not drawn),outcome,[19],inactive
O=C1CCCCCCCCCCCCCC1,outcome,[19],inactive
CCCCNC(N)=O,outcome,[19],inactive
